We go through 2 molecules from ChEMBL document CHEMBL3988442, “University of Dundee, Small-Polar-MMV Screening Library” (2021).

For part of these data: Measured potencies and affinities stand elsewhere.

The target of assay [1] is T1, Methionyl-tRNA synthetase, putative (Leishmania donovani (strain BPK282A1)) (UniProt E9BF75).
T1 sequence (whole entry): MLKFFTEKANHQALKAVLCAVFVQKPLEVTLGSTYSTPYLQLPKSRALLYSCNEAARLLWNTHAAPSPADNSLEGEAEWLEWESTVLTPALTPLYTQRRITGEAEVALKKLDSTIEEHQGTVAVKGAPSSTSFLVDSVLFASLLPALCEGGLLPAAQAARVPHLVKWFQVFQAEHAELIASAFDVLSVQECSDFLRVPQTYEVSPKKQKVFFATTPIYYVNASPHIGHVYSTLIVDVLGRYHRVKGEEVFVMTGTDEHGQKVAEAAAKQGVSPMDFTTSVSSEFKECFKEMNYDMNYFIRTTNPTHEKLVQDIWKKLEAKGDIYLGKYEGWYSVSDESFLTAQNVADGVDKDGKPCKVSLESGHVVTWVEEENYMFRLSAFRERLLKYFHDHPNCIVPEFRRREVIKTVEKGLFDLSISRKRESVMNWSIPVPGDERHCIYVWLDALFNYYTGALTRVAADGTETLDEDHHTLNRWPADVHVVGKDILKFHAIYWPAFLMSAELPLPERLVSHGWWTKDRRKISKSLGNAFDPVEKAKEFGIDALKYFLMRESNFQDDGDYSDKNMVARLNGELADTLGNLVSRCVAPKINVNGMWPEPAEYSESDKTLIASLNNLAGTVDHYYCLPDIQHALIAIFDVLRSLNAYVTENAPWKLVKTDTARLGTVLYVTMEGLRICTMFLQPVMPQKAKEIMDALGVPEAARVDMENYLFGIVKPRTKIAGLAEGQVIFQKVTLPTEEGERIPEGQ
Briefly: Leishmania donovani Methionine tRNA synthetase (LdMetRS):v7. Dose response assay. Format: functional. On the set-up: conc 80 nM, time 150 minutes.

For assay [2], the target named is Protein translocase subunit SecA (Escherichia coli (strain K12)) (UniProt P10408). Description: Assay to Identify E. coli SecA ATPase Inhibitors. The format is functional. On the set-up: scale not given: direction of the effect not stated beside the values. The conditions noted are these: 30 µM.
For assay [3], the target named is T2, Ubiquitin-activating enzyme e1, putative (Leishmania donovani (strain BPK282A1)) (UniProt E9BSI1).
T2 sequence (whole entry): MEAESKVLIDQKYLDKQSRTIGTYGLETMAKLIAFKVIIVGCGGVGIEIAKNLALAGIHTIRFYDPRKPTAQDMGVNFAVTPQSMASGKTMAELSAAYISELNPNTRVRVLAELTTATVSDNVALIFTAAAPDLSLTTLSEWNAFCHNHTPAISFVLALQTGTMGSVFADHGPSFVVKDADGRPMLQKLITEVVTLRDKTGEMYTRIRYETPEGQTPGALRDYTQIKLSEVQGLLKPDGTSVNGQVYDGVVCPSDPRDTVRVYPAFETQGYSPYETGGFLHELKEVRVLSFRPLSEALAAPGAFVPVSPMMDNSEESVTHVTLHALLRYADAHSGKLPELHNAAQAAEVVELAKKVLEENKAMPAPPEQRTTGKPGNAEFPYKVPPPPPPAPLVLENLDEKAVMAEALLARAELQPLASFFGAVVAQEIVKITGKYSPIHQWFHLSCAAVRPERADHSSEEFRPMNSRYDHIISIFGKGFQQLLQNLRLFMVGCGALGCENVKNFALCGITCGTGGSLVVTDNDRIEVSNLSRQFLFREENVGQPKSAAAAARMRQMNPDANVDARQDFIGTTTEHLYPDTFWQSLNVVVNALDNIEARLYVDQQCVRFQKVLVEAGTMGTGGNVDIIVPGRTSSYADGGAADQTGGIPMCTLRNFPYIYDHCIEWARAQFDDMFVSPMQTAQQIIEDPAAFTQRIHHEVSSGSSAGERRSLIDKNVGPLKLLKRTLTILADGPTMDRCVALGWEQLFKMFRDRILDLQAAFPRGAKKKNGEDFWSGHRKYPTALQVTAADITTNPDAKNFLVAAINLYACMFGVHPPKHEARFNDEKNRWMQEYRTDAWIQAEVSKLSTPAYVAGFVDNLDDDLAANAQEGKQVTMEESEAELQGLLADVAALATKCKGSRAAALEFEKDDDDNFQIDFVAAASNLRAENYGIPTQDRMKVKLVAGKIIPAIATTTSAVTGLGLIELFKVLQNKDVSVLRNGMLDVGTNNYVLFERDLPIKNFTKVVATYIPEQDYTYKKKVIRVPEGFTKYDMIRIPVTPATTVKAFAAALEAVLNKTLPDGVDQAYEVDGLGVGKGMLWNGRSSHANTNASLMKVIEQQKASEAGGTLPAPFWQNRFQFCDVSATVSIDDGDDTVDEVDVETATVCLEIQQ
Description: Leishmania donovani Ubiquitin Activating Enzyme (LdE1). The format is functional. On the set-up: scale not given: direction of the effect not stated beside the values. Particulars: 30 µM.

In assay [4] the target is AMP-activated protein kinase, AMPK (Homo sapiens) (UniProt P54646+O43741+P54619+Q9UGJ0+Q9Y478+Q13131+Q9UGI9). Briefly: AMP-dependent Kinase enzyme assay. An in vitro enzyme assay that detects ADP turnover that is directly proportional to AMPK activity. This uses naive AMPK that is activated during the assay with MK-8722. Format: functional. On the set-up: scale not given: direction of the effect not stated beside the values. Particulars: 30 µM.

Assay [5] deals with Sialic acid-binding Ig-like lectin 9 (Homo sapiens) (UniProt Q9Y336). Description: Hs-Siglec9 ALPHAscreen SOP 20170721. Further details: scale not given: direction of the effect not stated beside the values. Particulars: 10 µM. Background: Alpha assays give light when donor and acceptor beads are brought close together.
The test system of a further assay is Trypanosoma cruzi. Description: Trypanosoma cruzi phosphomannomutase and mannose-1-phosphate guanylyltransferase assay. Format: functional. Further details: scale not given: direction of the effect not stated beside the values. Particulars: 10 µM.
The target of assay [6] is T3, Arginase-2, mitochondrial (Homo sapiens) (UniProt P78540).
T3 sequence (whole entry): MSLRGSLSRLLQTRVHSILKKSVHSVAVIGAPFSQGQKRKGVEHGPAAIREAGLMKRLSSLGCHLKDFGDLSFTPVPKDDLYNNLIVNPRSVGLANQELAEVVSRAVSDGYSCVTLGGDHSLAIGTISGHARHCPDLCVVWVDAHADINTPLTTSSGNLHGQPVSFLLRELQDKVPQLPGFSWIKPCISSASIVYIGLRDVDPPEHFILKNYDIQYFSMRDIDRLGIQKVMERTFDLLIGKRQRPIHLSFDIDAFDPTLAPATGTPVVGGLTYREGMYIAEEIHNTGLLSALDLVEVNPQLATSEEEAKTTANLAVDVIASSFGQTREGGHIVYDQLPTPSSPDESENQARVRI
Briefly: in vitro enzyme assay to detect the production of urea directly proportional to the activity of Arginase II. The format is functional. Further details: scale not given: in the data most compounds retested in dose-response had high values. Particulars: 33.3 µM.

The target of assay [7] is T4, Proteasome subunit beta (Trypanosoma cruzi) (UniProt O96673).
T4 sequence (whole entry): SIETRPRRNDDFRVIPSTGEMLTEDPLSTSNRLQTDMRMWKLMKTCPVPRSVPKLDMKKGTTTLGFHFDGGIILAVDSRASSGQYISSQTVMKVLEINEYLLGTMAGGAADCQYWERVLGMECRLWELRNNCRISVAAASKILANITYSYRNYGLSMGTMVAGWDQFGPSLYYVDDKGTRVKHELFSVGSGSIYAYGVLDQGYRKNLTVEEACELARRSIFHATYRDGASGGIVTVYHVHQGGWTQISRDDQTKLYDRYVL
Description: Trypanosoma cruzi proteasome chymotrypsin-like activity (TcProtChymo) assay. The format is functional. On the set-up: scale not given: in the data most compounds retested in dose-response had high values. Particulars: 9.37 µM.

The species entered for another assay is Homo sapiens. Briefly: To identify inhibition of the IFN signalling (Jak-Stat) pathway via expression of an eGFP reporter gene under the control of an IFN-stimulated response element (ISRE) containing MxA promoter. On the set-up: scale not given: direction of the effect not stated beside the values. Particulars: 30 µM. The format is functional.
For assay [8], the target named is T5, Tyrosyl-tRNA synthetase, putative (Trypanosoma cruzi (strain CL Brener)) (UniProt Q4DSP6).
T5 sequence (whole entry): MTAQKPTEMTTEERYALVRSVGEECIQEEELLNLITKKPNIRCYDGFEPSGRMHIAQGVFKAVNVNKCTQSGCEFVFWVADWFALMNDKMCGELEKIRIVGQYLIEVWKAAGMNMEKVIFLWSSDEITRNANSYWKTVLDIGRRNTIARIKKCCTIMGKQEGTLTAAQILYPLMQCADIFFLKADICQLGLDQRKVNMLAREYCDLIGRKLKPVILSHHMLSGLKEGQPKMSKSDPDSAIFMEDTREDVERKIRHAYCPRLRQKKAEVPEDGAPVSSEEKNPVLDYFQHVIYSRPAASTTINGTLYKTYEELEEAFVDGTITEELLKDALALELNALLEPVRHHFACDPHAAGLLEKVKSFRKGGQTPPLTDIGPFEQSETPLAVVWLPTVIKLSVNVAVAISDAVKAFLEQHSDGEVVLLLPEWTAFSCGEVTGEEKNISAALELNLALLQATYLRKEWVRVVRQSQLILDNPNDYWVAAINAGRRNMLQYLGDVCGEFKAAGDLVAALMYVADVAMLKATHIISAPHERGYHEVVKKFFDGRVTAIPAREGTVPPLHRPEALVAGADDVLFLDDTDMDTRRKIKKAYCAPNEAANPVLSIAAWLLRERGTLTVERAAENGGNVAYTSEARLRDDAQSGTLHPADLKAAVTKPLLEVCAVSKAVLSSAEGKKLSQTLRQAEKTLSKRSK
Briefly: Trypanosoma cruzi tyrosyl tRNA synthetase (TcYRS) _High Tyrosine SOP. The format is functional. Particulars: 30 µM. On the set-up: scale not given: in the data most compounds retested in dose-response had high values.

Assay [9] addresses T5, Tyrosyl-tRNA synthetase, putative (Trypanosoma cruzi (strain CL Brener)). Description: Trypanosoma cruzi tyrosyl tRNA synthetase (TcYRS) SOP. The conditions noted are these: 30 µM. Further details: scale not given: direction of the effect not stated beside the values. Format: functional.
In assay [10] the target is Chromo domain-containing protein 1 (Saccharomyces cerevisiae (strain ATCC 204508 / S288c) (Baker's yeast)) (UniProt P32657). Description: ScCHD-1 Enzyme Inhibition Assay. Format: functional. On the set-up: scale not given: in the data most compounds retested in dose-response had high values. The conditions noted are these: 30 µM.
Chain of Chromo domain-containing protein 1 (Saccharomyces cerevisiae (strain ATCC 204508 / S288c) (Baker's yeast)) (P32657 whole entry, the tested form may be a part): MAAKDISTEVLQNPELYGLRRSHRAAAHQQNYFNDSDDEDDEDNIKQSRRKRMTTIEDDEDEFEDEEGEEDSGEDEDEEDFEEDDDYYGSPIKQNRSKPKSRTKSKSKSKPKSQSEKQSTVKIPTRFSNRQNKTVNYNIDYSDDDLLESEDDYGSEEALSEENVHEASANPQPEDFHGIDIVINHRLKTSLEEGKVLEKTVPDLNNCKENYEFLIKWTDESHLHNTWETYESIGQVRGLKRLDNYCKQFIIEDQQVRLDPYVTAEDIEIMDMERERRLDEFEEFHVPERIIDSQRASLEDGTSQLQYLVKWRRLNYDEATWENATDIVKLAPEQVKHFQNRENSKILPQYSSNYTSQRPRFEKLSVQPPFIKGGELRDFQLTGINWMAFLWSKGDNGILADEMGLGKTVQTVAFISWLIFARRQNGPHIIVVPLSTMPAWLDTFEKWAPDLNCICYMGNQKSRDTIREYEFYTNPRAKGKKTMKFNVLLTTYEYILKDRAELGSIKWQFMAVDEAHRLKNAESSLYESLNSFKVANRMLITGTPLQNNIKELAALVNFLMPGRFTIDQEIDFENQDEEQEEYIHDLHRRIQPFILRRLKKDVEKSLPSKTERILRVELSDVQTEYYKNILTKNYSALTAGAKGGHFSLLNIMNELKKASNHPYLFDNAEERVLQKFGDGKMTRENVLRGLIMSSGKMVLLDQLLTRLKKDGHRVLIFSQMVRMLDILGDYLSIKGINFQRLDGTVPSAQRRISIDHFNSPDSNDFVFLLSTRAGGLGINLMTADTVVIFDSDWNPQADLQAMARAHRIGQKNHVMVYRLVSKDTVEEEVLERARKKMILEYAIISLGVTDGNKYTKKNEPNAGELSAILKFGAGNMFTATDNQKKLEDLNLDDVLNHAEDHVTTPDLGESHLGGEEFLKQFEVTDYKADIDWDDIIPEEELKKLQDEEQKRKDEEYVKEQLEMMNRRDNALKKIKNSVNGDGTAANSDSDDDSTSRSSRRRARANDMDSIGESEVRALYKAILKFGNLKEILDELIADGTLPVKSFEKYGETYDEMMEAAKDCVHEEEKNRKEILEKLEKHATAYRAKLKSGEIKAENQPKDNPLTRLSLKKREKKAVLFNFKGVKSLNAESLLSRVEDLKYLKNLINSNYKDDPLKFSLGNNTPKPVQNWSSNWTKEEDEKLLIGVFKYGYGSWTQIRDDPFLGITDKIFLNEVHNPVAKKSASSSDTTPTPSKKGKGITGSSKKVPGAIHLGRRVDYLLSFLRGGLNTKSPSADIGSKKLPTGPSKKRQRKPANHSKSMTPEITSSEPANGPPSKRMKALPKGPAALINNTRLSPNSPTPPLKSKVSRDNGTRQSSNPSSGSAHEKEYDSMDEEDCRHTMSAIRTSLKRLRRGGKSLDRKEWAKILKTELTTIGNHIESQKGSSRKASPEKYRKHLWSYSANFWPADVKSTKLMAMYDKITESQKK

Chain of Protein translocase subunit SecA (Escherichia coli (strain K12)) (P10408 whole entry): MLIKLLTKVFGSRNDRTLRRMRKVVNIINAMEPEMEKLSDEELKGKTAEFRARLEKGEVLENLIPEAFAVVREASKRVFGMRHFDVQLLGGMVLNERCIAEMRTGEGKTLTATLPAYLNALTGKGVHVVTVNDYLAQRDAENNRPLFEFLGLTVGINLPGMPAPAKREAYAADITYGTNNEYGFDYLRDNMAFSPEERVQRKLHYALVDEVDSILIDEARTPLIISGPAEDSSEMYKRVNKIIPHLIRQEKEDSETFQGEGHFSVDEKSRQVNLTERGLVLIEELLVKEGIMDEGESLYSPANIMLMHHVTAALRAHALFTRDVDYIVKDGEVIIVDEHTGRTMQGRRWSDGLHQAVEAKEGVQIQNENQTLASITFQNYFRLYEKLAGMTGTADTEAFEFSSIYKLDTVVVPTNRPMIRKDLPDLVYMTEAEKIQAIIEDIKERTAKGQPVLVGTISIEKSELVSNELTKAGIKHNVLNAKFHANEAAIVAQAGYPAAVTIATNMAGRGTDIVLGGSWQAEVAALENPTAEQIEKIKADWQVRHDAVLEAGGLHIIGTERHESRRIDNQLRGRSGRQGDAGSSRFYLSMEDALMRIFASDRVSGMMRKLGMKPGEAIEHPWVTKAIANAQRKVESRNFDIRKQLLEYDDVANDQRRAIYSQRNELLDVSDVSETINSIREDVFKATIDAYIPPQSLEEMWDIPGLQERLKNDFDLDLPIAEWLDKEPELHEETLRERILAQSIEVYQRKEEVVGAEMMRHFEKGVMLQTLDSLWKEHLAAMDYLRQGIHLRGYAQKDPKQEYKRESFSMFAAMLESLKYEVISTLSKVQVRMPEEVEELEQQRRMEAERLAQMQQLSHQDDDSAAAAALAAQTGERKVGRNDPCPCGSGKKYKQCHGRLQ
Chain of Sialic acid-binding Ig-like lectin 9 (Homo sapiens) (Q9Y336 whole entry): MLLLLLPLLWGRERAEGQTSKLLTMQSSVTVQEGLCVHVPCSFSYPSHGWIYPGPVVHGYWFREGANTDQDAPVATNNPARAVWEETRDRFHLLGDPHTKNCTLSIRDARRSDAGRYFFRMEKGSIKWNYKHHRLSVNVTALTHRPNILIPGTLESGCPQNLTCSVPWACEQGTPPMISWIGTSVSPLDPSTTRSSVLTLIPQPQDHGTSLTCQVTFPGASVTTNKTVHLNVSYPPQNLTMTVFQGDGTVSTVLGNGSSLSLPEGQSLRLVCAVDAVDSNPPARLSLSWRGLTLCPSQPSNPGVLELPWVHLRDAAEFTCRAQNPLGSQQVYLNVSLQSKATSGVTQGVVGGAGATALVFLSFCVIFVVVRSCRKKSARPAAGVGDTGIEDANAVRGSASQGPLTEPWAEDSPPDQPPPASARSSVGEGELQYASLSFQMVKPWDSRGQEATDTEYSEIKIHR

Regarding `O=C(c1ccc2[nH]ccc2c1)N1CCn2cnc(COCC3CC3)c2C1`, the PXC50 in [1] (BOTTOM 5.122464756, HILLSLOPE 1.784249951, MAX_EFFECT 79.5379538, TOP 100.0) is 4.27; in assay [1] (BOTTOM 5.453463465, HILLSLOPE 1.390916791, MAX_EFFECT 57.24637681, TOP 100.0), 4.07; in assay [1] (MAX_EFFECT 37.27598566) it was under 4. Further, the Percent Effect is 1.11% in assay [2]; 7.79% in assay [3]; 5.2% in [4]; -2.14% in assay [5]; -2.66% in the assay on Trypanosoma cruzi; 13.6% in [6]. The Percent Effect in [7] was 17.4%; in the assay listed under Homo sapiens, 5.61%; in [8] it was 26.5%; in [9], 37.2%; in assay [10] it was -6.46%.
For `O=C(CCC1CCCC1)N1CCC(c2ncc3c(n2)CCNC3)CC1`, the PXC50 in assay [1] (MAX_EFFECT 18.13380282) and in assay [1] (MAX_EFFECT 20.42755344) was under 4 each time. In addition, the Percent Effect in assay [2] is -7.04%; in [3], 14.9%; in assay [4], 0.0771%; in assay [5], 5.51%; in the assay on Trypanosoma cruzi, 2.57%; in assay [6] it was -6.26%. Besides, the Percent Effect was 8.42% in assay [7]; 31.7% in the assay filed under Homo sapiens; 10.8% in [8]; 19.5% in assay [9]; -23.3% in assay [10].
